Measured values taken from PubChem BioAssay AID751 (NMMLSC, 2007).
About 40 (0.2%) of roughly 24,000 compounds were called active.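 How the source made its calls: active means inhibition of disassembly above about 33% (limit read from the data); inconclusive means likely self-fluorescent, control bead median signal at least 40; inactive means the rest.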 The sample as a whole holds a higher share of actives than the screen did.

Tested on: 26S proteasome (yeast, GFP-tagged, ATP-dependent disassembly)
Assay: blockers of yeast 26S proteasome breakdown – biochemical, bead-based flow cytometry, GFP-tagged proteasome, primary screen (AID 751);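 further: plate controls were ATP control with full disassembly for no effect and ATP-gamma-S intact proteasomes for full effect; higher percent means more bead fluorescence retained so stronger block of disassembly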
Conditions: anti-FLAG beads, active compounds read high, concentration not given here

Inhibition of disassembly, inactive:
COc1ccc(Cn2nnc3c(=O)[nH]c(C4CCN(C(=O)c5ccccc5Cl)CC4)nc32)cc1 -0.42%, CN(C)CCCNC(=O)c1ccc2[nH]c3ccccc3c2c1 -0.71%, COc1ccc(CC(=O)Nc2c3c(nn2-c2cccc(Cl)c2)CS(=O)C3)cc1 (configuration not stated) -0.575%, C=CCOc1ccc(C2/C(=C(\O)c3c(C)[nH]c(C(=O)OC)c3C)C(=O)C(=O)N2CCN(C)C)cc1 (configuration not stated) -2.37%, CCOC(=O)c1nnn(CC(=O)Nc2cccc(F)c2)c1C(=O)OCC -0.09%, COc1ccc(N2C(=O)CCC(C(=O)N(C)C3CCCCC3)C2c2ccc(OC)c(OC)c2)cc1 (configuration not stated) -1.19%, CCOC(=O)Cn1c(=O)oc2cc(S(=O)(=O)NCC3CCCO3)ccc21 (configuration not stated) -1.43%, CCOc1ccc(N(CC(=O)NCc2ccc(OC)cc2)S(=O)(=O)c2c(C)noc2C)cc1 -1.57%, Cc1nc2ccc(S(=O)(=O)NC(C(=O)N3CCCCCC3)C(C)C)cc2s1 (configuration not stated) 0%, Nc1nonc1C(=O)NCCc1ccccc1 -0.31%, CNC(=O)Nc1cc(C(C)(C)C)no1 -0.8%, O=C1CC(c2cccc(Br)c2)C2=C(CCCC2=O)N1 (configuration not stated) 2.93%, COc1ccc(CN(C(=O)c2cccs2)c2nccs2)cc1OC 0.76%, N#CCCn1ncc2ccccc21 -0.94%, O=C1CC(c2cccc(F)c2)C2=C(CCCC2=O)N1 (configuration not stated) -0.41%, COCCCN(C(=O)Cn1ncc2c(=O)oc3ccc(C)cc3c21)C(C)c1ccncc1 (configuration not stated) -1.07%, Cc1ccc(NC(=O)C2CC(c3ccc(F)cc3)=NO2)cc1 (configuration not stated) 0.38%, CCOCC(=O)Nc1sc2c(c1C(=O)OCC)CCCC2 1.13%, CCOC(=O)Cn1c(=O)oc2cc(S(=O)(=O)N(C)Cc3ccco3)ccc21 0.3%, C=CCn1c(COc2ccccc2F)nnc1SCC(=O)N1CC(=O)Nc2ccccc21 -0.82%, COc1ccc(OC)c(N=Cc2c(O)[nH]c3ccccc23)c1 25.8%, Cc1ccc(-c2nc(CS(=O)CC(=O)N3CCN(c4ncccn4)CC3)c(C)o2)cc1 (configuration not stated) 4.64%, Cn1c(C(=O)NCCN2CCc3ccccc3C2)cc2c(=O)[nH]c3ccccc3c21 -0.79%, COCCNC(=S)c1ccc(OC)cc1 -2.83%, CC(NC(=O)CN1CCN(Cc2ccc(Cl)cc2)C1=O)c1ccc2c(c1)OCCO2 (configuration not stated) 0.26%, CC1CCC(NC(=O)c2ccc(N3CCCC3=O)cc2)CC1 (configuration not stated) 5.08%, Cc1noc(/C=C/N(C)C)c1S(=O)(=O)N1CCCC(C(=O)NCc2ccco2)C1 (configuration not stated) -7.75%
